According to PubChem BioAssay AID1159580 (chemical genetic matrix, 2015):
The whole screen tested about 5,500 compounds, of which about 2,000 (36%) were called active. Roughly 18% stayed inconclusive and do not appear here. The list shows a part of the results. Values without a mark were called inactive. Rule as the data show it: active = normalized growth mostly below about 0.91 (no sharp cut-off); inconclusive = no clear call, values can overlap the other calls; inactive = mostly above about 0.92.

Assay: chemical genetic growth profiling, strain panel (AID 1159580);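 also: tested at 20 µM; growth read once vehicle control cultures reached saturation at 30 °C; 1 = growth at the plate median or of vehicle wells; lower values mean less growth of the strain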
Settings: growth OD

In the case of `O=C(O)c1cc2ccccc2c(Cc2c(O)c(C(=O)O)cc3ccccc23)c1O`, the normalized growth (S. cerevisiae deletion strains, locus YJR043C, strain POL32, hits give low values) is reported as 1.01, the normalized growth (S. cerevisiae deletion strains, locus YJR066W, strain TOR1, hits give low values) is reported as 0.819 (active) and the normalized growth (S. cerevisiae deletion strains, locus YKL009W, strain mrt4, hits give low values) is reported as 0.989. The normalized growth (S. cerevisiae deletion strains, locus YKL068W, hits give low values) was 1.01, the normalized growth (S. cerevisiae deletion strains, locus YKL085W, strain MDH1 (second series), hits give low values) was 1 and the normalized growth (S. cerevisiae deletion strains, locus YKL085W, strain MDH1, hits give low values) was 1. It also gave a normalized growth (S. cerevisiae deletion strains, locus YKL160W, strain elf1, hits give low values) of 1, a normalized growth (S. cerevisiae deletion strains, locus YKR001C, strain vps1, hits give low values) of 0.966 and a normalized growth (S. cerevisiae deletion strains, locus YKR026C, strain gcn3, hits give low values) of 0.998. It also gave a normalized growth (S. cerevisiae deletion strains, locus YKR091W, strain srl3, hits give low values) of 1, a normalized growth (S. cerevisiae deletion strains, locus YLL001W, strain dnm1, hits give low values) of 0.996 and a normalized growth (S. cerevisiae deletion strains, locus YLL026W, hits give low values) of 1. For the same molecule, the normalized growth (S. cerevisiae deletion strains, locus YLL041C, strain sdh2, hits give low values) was 0.992, the normalized growth (S. cerevisiae deletion strains, locus YLR027C, strain aat2, hits give low values) was 0.999 and the normalized growth (S. cerevisiae deletion strains, locus YLR039C, strain RIC1, hits give low values) was 0.996. For the same molecule, the normalized growth (S. cerevisiae deletion strains, locus YLR058C, strain SHM2, hits give low values) was 1, the normalized growth (S. cerevisiae deletion strains, locus YLR102C, strain apc9, hits give low values) was 0.994 and the normalized growth (S. cerevisiae deletion strains, locus YLR113W, strain HOG1, hits give low values) was 0.847 (active). For the same molecule, the normalized growth (S. cerevisiae deletion strains, locus YLR221C, strain rsa3, hits give low values) was 0.99, the normalized growth (S. cerevisiae deletion strains, locus YLR258W, strain gsy2, hits give low values) was 0.996 and the normalized growth (S. cerevisiae deletion strains, locus YLR262C, strain YPT6 (second series), hits give low values) was 1.01. It also gave a normalized growth (S. cerevisiae deletion strains, locus YLR262C, strain YPT6, hits give low values) of 1.07, a normalized growth (S. cerevisiae deletion strains, locus YLR268W, strain sec22, hits give low values) of 0.993 and a normalized growth (S. cerevisiae deletion strains, locus YLR320W, strain mms22, hits give low values) of 0.991. It also gave a normalized growth (S. cerevisiae deletion strains, locus YLR330W, strain CHS5, hits give low values) of 0.996, a normalized growth (S. cerevisiae deletion strains, locus YLR342W, strain FKS1 (second series), hits give low values) of 0.972 and a normalized growth (S. cerevisiae deletion strains, locus YLR342W, strain FKS1, hits give low values) of 0.998. The normalized growth (S. cerevisiae deletion strains, locus YLR357W, strain rsc2, hits give low values) was 0.99, the normalized growth (S. cerevisiae deletion strains, locus YLR370C, strain arc18, hits give low values) was 1.01 and the normalized growth (S. cerevisiae deletion strains, locus YLR371W, strain rom2, hits give low values) was 0.966. The normalized growth (S. cerevisiae deletion strains, locus YLR384C, strain iki3, hits give low values) was 0.988, the normalized growth (S. cerevisiae deletion strains, locus YLR418C, strain cdc73, hits give low values) was 0.93 and the normalized growth (S. cerevisiae deletion strains, locus YML016C, strain PPZ1, hits give low values) was 0.978. It also gave a normalized growth (S. cerevisiae deletion strains, locus YML032C, strain rad52, hits give low values) of 0.994, a normalized growth (S. cerevisiae deletion strains, locus YML120C, strain ndi1, hits give low values) of 1 and a normalized growth (S. cerevisiae deletion strains, locus YML124C, strain tub3, hits give low values) of 0.994. The normalized growth (S. cerevisiae deletion strains, locus YMR058W, strain fet3, hits give low values) was 1, the normalized growth (S. cerevisiae deletion strains, locus YMR078C, strain ctf18, hits give low values) was 0.984 and the normalized growth (S. cerevisiae deletion strains, locus YMR125W, strain sto1, hits give low values) was 1. The normalized growth (S. cerevisiae deletion strains, locus YMR129W, hits give low values) was 0.997, the normalized growth (S. cerevisiae deletion strains, locus YMR205C, strain PFK2, hits give low values) was 1.01 and the normalized growth (S. cerevisiae deletion strains, locus YMR223W, strain ubp8, hits give low values) was 1. It also gave a normalized growth (S. cerevisiae deletion strains, locus YMR231W, strain pep5, hits give low values) of 1, a normalized growth (S. cerevisiae deletion strains, locus YMR263W, strain SAP30, hits give low values) of 0.999 and a normalized growth (S. cerevisiae deletion strains, locus YMR307W, strain GAS1, hits give low values) of 1.1. For the same molecule, the normalized growth (S. cerevisiae deletion strains, locus YNL067W, strain RPL9B, hits give low values) was 1.01, the normalized growth (S. cerevisiae deletion strains, locus YNL071W, strain lat1, hits give low values) was 0.987 and the normalized growth (S. cerevisiae deletion strains, locus YNL183C, strain NPR1, hits give low values) was 0.829 (active). For the same molecule, the normalized growth (S. cerevisiae deletion strains, locus YNL209W, strain ssb2, hits give low values) was 1, the normalized growth (S. cerevisiae deletion strains, locus YNL233W, strain BNI4, hits give low values) was 1.01 and the normalized growth (S. cerevisiae deletion strains, locus YNL248C, strain rpa49, hits give low values) was 0.984. The normalized growth (S. cerevisiae deletion strains, locus YNL250W, strain rad50, hits give low values) was 1.01, the normalized growth (S. cerevisiae deletion strains, locus YNL271C, strain bni1, hits give low values) was 1.01 and the normalized growth (S. cerevisiae deletion strains, locus YNL298W, strain CLA4, hits give low values) was 0.983. For the same molecule, the normalized growth (S. cerevisiae deletion strains, locus YNL307C, strain MCK1, hits give low values) was 0.996, the normalized growth (S. cerevisiae deletion strains, locus YNL322C, strain KRE1 (second series), hits give low values) was 1.02 and the normalized growth (S. cerevisiae deletion strains, locus YNR049C, strain mso1, hits give low values) was 1. The normalized growth (S. cerevisiae deletion strains, locus YNR052C, strain pop2, hits give low values) was 0.981, the normalized growth (S. cerevisiae deletion strains, locus YOL012C, strain htz1) was 0.665 and the normalized growth (S. cerevisiae deletion strains, locus YOL147C, strain pex11, hits give low values) was 1. The normalized growth (S. cerevisiae deletion strains, locus YOR001W, strain rrp6, hits give low values) was 1.01, the normalized growth (S. cerevisiae deletion strains, locus YOR061W, strain CKA2, hits give low values) was 0.984 and the normalized growth (S. cerevisiae deletion strains, locus YOR069W, strain VPS5, hits give low values) was 0.999. The normalized growth (S. cerevisiae deletion strains, locus YOR070C, strain gyp1, hits give low values) was 1, the normalized growth (S. cerevisiae deletion strains, locus YOR080W, strain dia2, hits give low values) was 1 and the normalized growth (S. cerevisiae deletion strains, locus YOR083W, strain WHI5, hits give low values) was 1. It also gave a normalized growth (S. cerevisiae deletion strains, locus YOR106W, strain vam3, hits give low values) of 0.976, a normalized growth (S. cerevisiae deletion strains, locus YOR136W, strain idh2, hits give low values) of 1 and a normalized growth (S. cerevisiae deletion strains, locus YOR144C, strain elg1, hits give low values) of 0.99. It also gave a normalized growth (S. cerevisiae deletion strains, locus YOR184W, strain ser1, hits give low values) of 0.989, a normalized growth (S. cerevisiae deletion strains, locus YOR231W, strain MKK1, hits give low values) of 0.875 and a normalized growth (S. cerevisiae deletion strains, locus YOR265W, strain rbl2, hits give low values) of 0.991. It also gave a normalized growth (S. cerevisiae deletion strains, locus YOR270C, strain vph1, hits give low values) of 0.974, a normalized growth (S. cerevisiae deletion strains, locus YOR290C, strain snf2, hits give low values) of 0.989 and a normalized growth (S. cerevisiae deletion strains, locus YOR316C, strain cot1, hits give low values) of 0.997. The normalized growth (S. cerevisiae deletion strains, locus YPL051W, strain arl3, hits give low values) was 1.01, the normalized growth (S. cerevisiae deletion strains, locus YPL055C, strain LGE1, hits give low values) was 1 and the normalized growth (S. cerevisiae deletion strains, locus YPL078C, strain atp4, hits give low values) was 1. It also gave a normalized growth (S. cerevisiae deletion strains, locus YPL106C, strain sse1, hits give low values) of 0.964, a normalized growth (S. cerevisiae deletion strains, locus YPL240C, strain hsp82, hits give low values) of 0.976 and a normalized growth (S. cerevisiae deletion strains, locus YPL256C, strain CLN2, hits give low values) of 0.905. The normalized growth (S. cerevisiae deletion strains, locus YPR119W, strain clb2, hits give low values) was 0.988, the normalized growth (S. cerevisiae deletion strains, locus YPR141C, strain kar3, hits give low values) was 1.02 and the normalized growth (S. cerevisiae deletion strains, locus YPR163C, strain tif3, hits give low values) was 0.995. The normalized growth (S. cerevisiae deletion strains, locus YPR167C, strain met16, hits give low values) was 0.991, the normalized growth (S. cerevisiae deletion strains, strain wtn01, hits give low values) was 0.985 and the normalized growth (S. cerevisiae strains, strain wild type, hits give low values) was 1.
